Test results published in PubChem BioAssay (NCATS).
Records with an inconclusive call do not appear. Where a call stands in place of a potency, no number is given. Activity calls are given as the source filed them. Calls come from the whole dose curve; as a rule, active = well fitted inhibition curve with a large enough effect; inconclusive = small, poorly fitted or top-dose-only effect; inactive = no such curve, though single readings can be large or run the other way.

biological target: Aldehyde dehydrogenase 1A1 (Homo sapiens) (UniProt P00352); test: qHTS for Inhibitors of the Aldehyde Dehydrogenase Family (ALDH1A1) Confirmatory screens (AID 2061316); conditions: ALDH inhibition qHTS; series mostly up to 47.3 µM; note: nearly all actives have a fitted effect of over 65% in size
Potency is the fitted concentration of half-maximal effect.

Row | Structure (SMILES) | Potency
1 | COc1cc(O[C@@H]2O[C@H](CO[C@H]3OC[C@](O)(CO)[C@H]3O)[C@@H](O)[C@H](O)[C@H]2O)cc(OC)c1O | inactive
2 | Cc1cc(N=Nc2ccc(S(=O)(=O)Nc3ccccn3)cc2)c(N)cc1O | 11.3 µM (active)
3 | Cc1nnc(-c2ccc3occ(-c4ccc(S(C)=O)cc4)c3c2)o1 (stereo unspecified) | inactive
4 | COc1cc(O)c(C(=O)O)c(CCc2ccccc2)c1 | 10.1 µM (active)
5 | COc1ccc(S(=O)(=O)Nc2cccnc2Nc2ccc(O)cc2)cc1 | 6.34 µM (active)
6 | CC1=CC2=C(C)C(=O)C(C)(O)C(O)C2CO1 (stereo unspecified) | inactive
